The values below come from PubChem BioAssay AID1069 (NMMLSC, 2008).

This experiment in a line: LNCaP granularity increase inducers, single-point recheck – cell-based, side scatter shift, flow cytometry, confirmation (AID 1069).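 Further: LNCaP human prostate cancer cells in low-serum medium with charcoal-stripped FBS; percent of cells with raised granularity gated so DMSO controls show 10%.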 The conditions noted are these: LNCaP differentiation, 4 d, stronger effect = higher value.

The structures appear in SMILES notation. Activity calls are given as the source filed them.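 How the source made its calls: active means high combined rank on largest and smallest cell-count-weighted shift across three tests, rank score above 45, floors 50 and 25 (some results past the limit were not filed as active); inactive means the rest.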

For the compound `CCOc1ccc(C2SCC(=O)Nc3c2c(=O)[nH]n3C2CCCCCC2)cc1` (stereo not given), the side scatter shift is, setting by setting: (at 100 µM) 22.2% (inactive); (side scatter shift, at 10 µM) 10.5%.
For `O=C(COc1ccc2ccccc2c1)N1CCN(C2CCN(Cc3ccccc3)CC2)CC1` the same measures were 54.3% (inactive) and 5.8%.
For `Clc1ccc(COC(Cn2ccnc2)c2ccc(Cl)cc2Cl)cc1` (stereo not given) the same measures were 18.2% (inactive) and 2.85%.
For the compound `CCn1c(=O)cc(OCC(=O)N2CCN(Cc3ccc4c(c3)OCO4)CC2)c2ccccc21`, the side scatter shift (at 100 µM) is 0% (inactive) and the side scatter shift (side scatter shift, at 10 µM) came to 3.6%.
As to `Cc1ccc(Cn2c(C)c3cnn(CC(=O)N4CCC5(CC4)OCCO5)c(=O)c3c2C)cc1`, the side scatter shift (at 100 µM) was 9.1% (inactive) and the side scatter shift (side scatter shift, at 10 µM) was 3.35%.
The matching figures for `CCn1c(=O)cc(OCC(=O)N2CCC3(CC2)OCCO3)c2ccccc21`: 6.7% (inactive) and 1.7%.
The matching figures for `C[C@H]1CCC/C=C/C2C[C@H](O)CC2[C@H](O)/C=C/C(=O)O1` (stereo not given in full): 8.7% (inactive) and 9.7%.
The matching figures for `Cc1nc2ccccc2c(=O)n1-c1ccc(F)cc1`: 8.9% (inactive) and 3.5%.
Consider `Cc1cc(OCC(=O)O)c2c3c(c(=O)oc2c1)CCCC3`, for which the side scatter shift (at 100 µM) is 5.1% (inactive) and the side scatter shift (side scatter shift, at 10 µM) turned out to be 5.9%.
Consider `Cc1ccc2c(c1)[C@@H]1CN(C)CC[C@@H]1N2C(=O)Nc1cccc(C(F)(F)F)c1`, for which the side scatter shift runs as follows: (at 100 µM) 23.1% (inactive); (side scatter shift, at 10 µM) 10.6%.
